# Results filed as inconclusive are left out. Where a call stands in place of a potency, no number is given. Calls of active or inactive are those of the source. Calls come from the whole dose curve.
# Biological target: Retinoic acid receptor RXR-alpha (Homo sapiens) (UniProt P19793)
# Assay: qHTS assay to identify small molecule agonists of the RXR signaling pathway (AID 1159527); note: nearly all actives have a fitted effect of over 35% in size
# Conditions: HEK293T RXRa-UAS-bla, beta-lactamase ratio, 16 h; series mostly up to 76.8 µM
# Excerpt: U.S. Tox21 Program National Center for Advancing Translational Sciences [NCATS] NIH Chemical Genomics Center [NCGC] U.S. Environmental Protection Agency [EPA] National Institutes of Environmental Health Sciences [NIEHS] National Toxicology Program [NTP] U.S. Food and Drug Administration [FDA] Tox21 Assay Overview: The Retinoid X receptor (RXR), a nuclear hormone receptor expressed in liver, spleen, placenta, epidermis, central nervous system. These receptors are able to form homo and heterodimers with other nuclear receptors and due to this heterodimerizing ability, RXR functions as master regulators producing diverse physiological effects. Three subtypes of RXR exist; alpha, beta and gamma. Retinoid X receptor alpha (RXR-alpha) has potential roles in metabolic signaling pathways, skin alopecia, dermal cysts, cardiac development, insulin sensitization etc. Therefore screening environmental chemicals on RXR-alpha signaling can be used for the studies focused on such therapeutic applications. For quantification of RXR-alpha ligands signaling, GeneBLAzer RXR alpha-UAS-bla HEK 293T (Life Technologies, Carlsbad, CA) cells containing a beta-lactamase reporter-gene under control of Retinoid X receptor-alpha response element were used to screen Tox21 10K library.
# Tox21 Assay Protocol Summary: RXR-alpha HEK 293T cells were dispensed at 2,000 cells/6 uL of assay medium containing 2% charcoal-stripped FBS using a Multidrop Combi (ThermoFisher Scientific, Waltham, MA) dispenser. The assay was performed in black wall/clear-bottom 1536-well plates (Greiner Bio-One North America Inc. Monroe, NC). 9-cis retinoic acid was used as a positive control in the agonist mode screen. After the assay plates were incubated at 37 C and 5% CO2 for 5 hr, 23 nL of compounds dissolved in DMSO, positive controls or DMSO only were transferred to the assay plate by a Pintool station (Kalypsys, San Diego, CA). The assay plates were incubated at 37 C and 5% CO2 for 16 hr. One uL of LiveBLAzer B/G FRET substrate (Life Technologies) was added using a Flying Reagent Dispenser (Aurora Discovery, San Diego, CA) and the plates were incubated at room temperature for 2 hr. Fluorescence intensity (405 nm excitation, 460/530 nm emission) was measured using an Envision plate reader (PerkinElmer, Shelton, CT).
# Potency is the fitted concentration of half-maximal effect.
# Chain of Retinoic acid receptor RXR-alpha (Homo sapiens) (P19793 whole entry, looked up): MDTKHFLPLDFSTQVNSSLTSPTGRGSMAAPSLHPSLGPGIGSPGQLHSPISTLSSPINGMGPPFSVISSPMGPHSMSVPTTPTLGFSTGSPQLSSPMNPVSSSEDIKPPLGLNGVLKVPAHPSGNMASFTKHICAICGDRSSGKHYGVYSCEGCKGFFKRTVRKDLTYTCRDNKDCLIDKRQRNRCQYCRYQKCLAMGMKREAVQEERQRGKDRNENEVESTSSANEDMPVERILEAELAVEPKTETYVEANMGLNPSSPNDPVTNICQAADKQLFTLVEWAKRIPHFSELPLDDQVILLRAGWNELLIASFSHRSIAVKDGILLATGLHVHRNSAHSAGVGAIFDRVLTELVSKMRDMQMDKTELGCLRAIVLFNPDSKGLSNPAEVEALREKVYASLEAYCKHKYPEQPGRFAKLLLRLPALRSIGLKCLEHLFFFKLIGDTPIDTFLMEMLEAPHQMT
SMILES,Potency,activation
CCCCCCCOC(=O)CCC,inactive,
CC(=O)Oc1cc(C(C)C)c(OCCN(C)C)cc1C,inactive,
Cc1cc2nc(N)sc2cc1C,inactive,
O=c1oc2c(O)c(O)cc3c(=O)oc4c(O)c(O)cc1c4c23,,11.4% [at 15.8 µM] (inactive)
O=C1C=CC(=O)O1,inactive,
CC1=CC(=O)CC(C)(C)C1=O,inactive,
OC[C@H]1O[C@@H](O[C@H]2[C@H](O)[C@@H](O)[C@H](O)O[C@@H]2CO)[C@H](O)[C@@H](O)[C@H]1O,inactive,
CO[C@@]1(NC(=O)CSCC#N)C(=O)N2C(C(=O)O)=C(CSc3nnnn3C)CS[C@@H]21,inactive,
NC(=O)Cc1cccc(C(=O)c2ccccc2)c1N,inactive,
C=C(C)C(=O)OCCOP(=O)(O)O,inactive,
O=c1[nH]cnc2c1ncn2[C@@H]1O[C@H](CO)[C@@H](O)[C@H]1O,inactive,
Cc1ccc(C(C)C)cc1O,inactive,
CC(C)(CO)[C@@H](O)C(=O)NCCC(=O)O,inactive,
CC(C)C[C@H](NC(=O)OCC1c2ccccc2-c2ccccc21)C(=O)O,inactive,
CCOC(=O)c1cc(=O)c2c(OCC(COc3cccc4oc(C(=O)OCC)cc(=O)c34)OC(=O)[C@@H](N)CCCCN)cccc2o1,inactive,
COC(=O)/C=C(/C)N,inactive,
O=C1CCN(c2ccccc2)N1,inactive,
CCN1CC(CCN2CCOCC2)C(c2ccccc2)(c2ccccc2)C1=O (stereo not given),inactive,
O=C(O)[C@@H]1CSCN1,inactive,
CC(C)S,inactive,

SMILES,Potency,activation
FC(F)(F)C(Cl)(Cl)Cl,inactive,
CNCCC(Oc1ccccc1OC)c1ccccc1 (stereo not given),inactive,
Clc1cccc(-c2cc(Cl)cc(Cl)c2)c1,inactive,
CCOC(=O)c1ccccc1O,inactive,
Cc1cc2c(s1)Nc1ccccc1N=C2N1CCN(C)CC1,inactive,
C=O,inactive,
CS(=O)(=O)c1ccc([C@@H](O)[C@@H](CF)NC(=O)C(Cl)Cl)cc1,inactive,
CCCNC(C)C(=O)Nc1c(C)csc1C(=O)OC (stereo not given),inactive,
CN1CCN(c2c(F)cc3c(=O)c(C(=O)O)cn4c3c2SCC4)CC1,inactive,
O=Cc1ccc(F)c(Br)c1,inactive,
COC(=O)C(C)O (stereo not given),12.6 µM (active),
CCCCNCCCC,inactive,
CC(C)=CCC[C@](C)(O)[C@@H]1CC=C(C)CC1,inactive,
CCN(CC)CCNC(=O)COc1ccc(Cl)cc1,inactive,
CC1=C(O)C(=O)OC1C (stereo not given),inactive,
CCOc1ccc2nc(N)sc2c1,inactive,
COc1cc(Cl)ccc1Cl,inactive,
CC(=O)O[C@H]1CC[C@@]2(C)C(=CC[C@@H]3[C@@H]2CC[C@]2(C)C(C(C)=O)=CC[C@@H]32)C1,inactive,
CN(C)CCOc1ccccc1Cc1ccccc1,inactive,
CC(=O)N(CC(O)CN(C(C)=O)c1c(I)c(C(=O)NCC(O)CO)c(I)c(C(=O)NCC(O)CO)c1I)c1c(I)c(C(=O)NCC(O)CO)c(I)c(C(=O)NCC(O)CO)c1I (stereo not given),inactive,
